{
  "source": "PubChem BioAssay AID493192",
  "about": "(National Center for Advancing Translational Sciences (NCATS), 2011)",
  "note": "Records with an inconclusive call do not appear. A call without a number means that no potency is given here. Active and inactive are the calls of the source. The call rests on the fitted dose curve; in most records, active means well fitted activation curve with a large enough effect; inconclusive means small, poorly fitted or top-dose-only effect; inactive means no such curve, though single readings can be large or run the other way. Potency means the concentration at half of the fitted maximal effect.",
  "data": [
    {"assay": "qHTS Assay for Identifying a Potential Treatment of Ataxia-Telangiectasia: Hit Validation;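 further: phospho-KAP1 level by AlphaLISA as a proxy for ATM-like kinase activity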", "settings": "Ataxia-telangiectasia cell-based hit validation qHTS, in ATM-null A-T patient fibroblasts; series mostly up to 76.9 µM", "how_it_was_run": "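hTERT-immortalized A-T patient fibroblasts (F2112) were dosed at up to 76.7 uM final for 60 min at 37C. After a further 30 min incubation, cells were lysed, and phospho-KAP1 was detected by AlphaLISA after 6 hr at 25C.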", "values": [
      {"smiles": "COc1ccccc1C(=O)NC(=O)Nc1cccc(Cl)c1", "Potency": "inactive"},
      {"smiles": "COc1ccc(C2/C=C\\CN(S(=O)(=O)c3ccc4ccccc4c3)CC(=O)N2Cc2ccc(F)cc2)cc1", "note": "(configuration not stated)", "Potency": "29.2 µM (active)"},
      {"smiles": "CCCc1ccc(S(=O)(=O)Nc2ccc(C)c(NS(C)(=O)=O)c2)cc1", "Potency": "inactive"},
      {"smiles": "CCC(=O)c1ccc2c(c1)OCCO2", "Potency": "inactive"},
      {"smiles": "C/C(CCC1CC(C)OC1=O)=N\\NC(N)=S", "note": "(configuration not stated)", "Potency": "inactive"},
      {"smiles": "CCC(C)Nc1nc(N)c([N+](=O)[O-])c(NCCO)n1", "note": "(configuration not stated)", "Potency": "inactive"},
      {"smiles": "CCCc1nn(C)c(C(=O)Nc2ccc(C(C)(C)C)cc2)c1Cl", "Potency": "inactive"},
      {"smiles": "COc1ccccc1[C@H]1C(c2cccc(Cl)c2)=NN(c2ccccc2)[C@@H]1CO", "Potency": "inactive"},
      {"smiles": "O=C(OCCc1cc2ccccc2c(=O)o1)c1cccc(Br)c1", "Potency": "inactive"},
      {"smiles": "CCOC(=O)c1ccc(-n2c(C)nc3ccc(Br)cc3c2=O)cc1", "Potency": "inactive"},
      {"smiles": "Cc1cccc(C)c1NC(=O)COC(=O)c1cc(=O)c2ccccc2o1", "Potency": "inactive"},
      {"smiles": "Fc1ccc(C2=NOC(c3nnc(-c4ccccc4)o3)C2)cc1", "note": "(configuration not stated)", "Potency": "inactive"},
      {"smiles": "O=C1C(Cl)=C(Nc2ccccc2)C(=O)c2ccccc21", "Potency": "16.4 µM (active)"},
      {"smiles": "O=C(CCCC(=O)N1CCCC1)N1CCCC1", "Potency": "inactive"},
      {"smiles": "C[C@H](NC(=O)OC(C)(C)C)C(=O)NCC1CCC(C(=O)N[C@@H](Cc2ccccc2)C(=O)O)CC1", "note": "(some centres not stated)", "Potency": "inactive"},
      {"smiles": "CNC(=S)N(CCO)Cc1cc2cc3c(cc2[nH]c1=O)OCCO3", "Potency": "inactive"},
      {"smiles": "CCOC(=O)C1=C(O)C(=O)N(Cc2ccccc2)C1", "Potency": "inactive"},
      {"smiles": "CCOC(=O)CNS(=O)(=O)Cc1ccccc1", "Potency": "inactive"},
      {"smiles": "CC12CCC(C(=O)NNc3ccc([N+](=O)[O-])cc3)(OC1=O)C2(C)C", "note": "(configuration not stated)", "Potency": "inactive"},
      {"smiles": "CCOc1ccc(C(=O)NC(=S)Nc2cccnc2)cc1[N+](=O)[O-]", "Potency": "inactive"},
      {"smiles": "O=C(CN1CCN(Cc2ccccc2)CC1)Nc1ccc(Cl)cc1", "Potency": "inactive"},
      {"smiles": "COc1ccc(-n2c(=S)[nH]c3ccccc3c2=S)cc1", "Potency": "inactive"},
      {"smiles": "Cc1ccc(C2(C)NC(=O)N(CC(=O)Nc3ccccc3N3CCCC3)C2=O)cc1", "note": "(configuration not stated)", "Potency": "inactive"},
      {"smiles": "O=C(O)CCCC(=O)N1N=C(c2ccccc2)CC1c1cccs1", "note": "(configuration not stated)", "Potency": "inactive"},
      {"smiles": "Cc1ccc(C(=O)c2c(C)oc3c2C(=O)C(=O)c2ccccc2-3)cc1", "Potency": "26 µM (active)"},
      {"smiles": "CC(C)c1ccc(C(C(=O)NC2CCCCC2)N(C(=O)c2ccccn2)c2cccnc2)cc1", "note": "(configuration not stated)", "Potency": "inactive"},
      {"smiles": "COc1cccc(CNCc2ccc(OC)c3ccccc23)c1OC", "Potency": "inactive"},
      {"smiles": "OC(COC(c1ccc(F)cc1)c1ccc(F)cc1)CN1CCCC1", "note": "(configuration not stated)", "Potency": "inactive"},
      {"smiles": "Cc1nn(C)c(Cl)c1CN1CCN(C2CCCC2)C(CCO)C1", "note": "(configuration not stated)", "Potency": "inactive"},
      {"smiles": "O=C(O)c1ccc(/C=C/c2nc3ccccc3c(=O)[nH]2)cc1", "Potency": "inactive"},
      {"smiles": "CC1C(c2ccccc2)N(C)C(c2ccccc2)CC1(O)c1ccccc1", "note": "(configuration not stated)", "Potency": "13 µM (active)"},
      {"smiles": "N#Cc1c(-c2ccccc2)cc(-c2ccccc2)[nH]c1=O", "Potency": "inactive"},
      {"smiles": "COc1ccc(C2NC(=S)NC3=C2N2CCC3CC2)cc1", "note": "(configuration not stated)", "Potency": "0.823 µM (active)"},
      {"smiles": "CNC(=O)c1ccc(-c2cc3onc(-c4ccccc4)c3c(=O)n2C)cc1", "Potency": "inactive"},
      {"smiles": "O=C(CSc1nnc(CNC(=O)c2ccccc2)o1)NCCc1ccccc1", "Potency": "inactive"},
      {"smiles": "CCn1c(SCc2cccc(F)c2)nnc1-c1ccncc1", "Potency": "inactive"},
      {"smiles": "CCOc1ccc(NC2=NCC(=O)N2Cc2cccs2)cc1", "Potency": "inactive"}
    ]}
  ]
}
